# Test results from PubChem BioAssay (NCI).
# This is part of a sample that, as a whole, favours compounds with a hit. Of some 83,000 tested, about 20% had one in any assay.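 For each line, cells grew in 96-well plates with the test compound present at a single concentration for 48 hours.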 Values without a mark were called inactive. Active and inactive are the calls of the source. Rule for the calls: active = growth percent below 10; inactive = the rest.
# Assays:
# Assay in all cases: NCI-60 one-dose screen, 48 h (100 = growth as untreated, 0 = no growth, -100 = all killed)
# SR leukemia = system: SR leukemia
# OVCAR-5 ovarian = system: OVCAR-5 ovarian
# IGROV1 ovarian = system: IGROV1 ovarian
# OVCAR-3 ovarian = system: OVCAR-3 ovarian
# HS 578T breast = system: HS 578T breast
# NCI/ADR-RES ovarian = system: NCI/ADR-RES ovarian
# T-47D breast = system: T-47D breast
# BT-549 breast = system: BT-549 breast
# MDA-MB-435 melanoma = system: MDA-MB-435 melanoma
# MCF7 breast = system: MCF7 breast
# HCT-116 colon = system: HCT-116 colon
# HCC-2998 colon = system: HCC-2998 colon
# KM12 colon = system: KM12 colon
# RPMI-8226 leukemia = conditions: 10 µM unless noted
# OVCAR-8 ovarian = conditions: 10 µM unless noted
# OVCAR-4 ovarian = conditions: 10 µM unless noted
# SK-OV-3 ovarian = conditions: 10 µM unless noted
# SW-620 colon = conditions: 10 µM unless noted
smiles,measurement,setting,value
CN(C)CCNc1ncc(F)c(-c2cnc3cc(-c4cnn(C)c4)ccn23)n1,growth,SR leukemia; 0.005 µM,99.9%
same,growth,SR leukemia; 30 µM,5.34% (active)
same,growth,OVCAR-5 ovarian; 0.005 µM,99.7%
same,growth,OVCAR-5 ovarian; 30 µM,64.5%
same,growth,IGROV1 ovarian; 0.005 µM,108%
same,growth,IGROV1 ovarian; 30 µM,22.6%
same,growth,OVCAR-3 ovarian; 0.005 µM,109%
same,growth,OVCAR-3 ovarian; 30 µM,75.3%
same,growth,HS 578T breast; 0.005 µM,101%
same,growth,HS 578T breast; 30 µM,60%
same,growth,NCI/ADR-RES ovarian; 0.005 µM,101%
same,growth,NCI/ADR-RES ovarian; 30 µM,62.3%
same,growth,T-47D breast; 0.005 µM,110%
same,growth,T-47D breast; 30 µM,81.7%
same,growth,BT-549 breast; 0.005 µM,97.8%
same,growth,BT-549 breast; 30 µM,69.4%
same,growth,MDA-MB-435 melanoma; 0.005 µM,101%
same,growth,MDA-MB-435 melanoma; 30 µM,43.1%
same,growth,MCF7 breast; 0.005 µM,93.9%
same,growth,MCF7 breast; 30 µM,49.5%
same,growth,HCT-116 colon; 0.005 µM,100%
same,growth,HCT-116 colon; 30 µM,24.3%
same,growth,HCC-2998 colon; 0.005 µM,116%
same,growth,HCC-2998 colon; 30 µM,54.5%
same,growth,KM12 colon; 0.005 µM,87.8%
same,growth,KM12 colon; 30 µM,10.7%
COc1ccc(/C=C2/C(=O)N=C3N2NC(c2ccccc2)=CN3c2ccccc2)cc1,growth,KM12 colon; 10 µM unless noted,108%
N#Cc1c(-c2cccc(F)c2)cc(-c2cccnc2)[nH]c1=O,growth,KM12 colon; 10 µM unless noted,103%
COc1ccc(C/C(C)=C(/c2ccc(OCCN3CCCCCC3)cc2)c2ccc(OC(=O)c3ccccc3)cc2)cc1,growth,SR leukemia; 10 µM unless noted,71.3%
same,growth,RPMI-8226 leukemia,112%
same,growth,OVCAR-8 ovarian,107%
same,growth,OVCAR-5 ovarian; 10 µM unless noted,98.2%
same,growth,OVCAR-4 ovarian,116%
same,growth,SK-OV-3 ovarian,93.7%
same,growth,IGROV1 ovarian; 10 µM unless noted,106%
same,growth,OVCAR-3 ovarian; 10 µM unless noted,117%
same,growth,HS 578T breast; 10 µM unless noted,98.5%
same,growth,NCI/ADR-RES ovarian; 10 µM unless noted,111%
same,growth,T-47D breast; 10 µM unless noted,71.9%
same,growth,BT-549 breast; 10 µM unless noted,106%
same,growth,MDA-MB-435 melanoma; 10 µM unless noted,104%
same,growth,SW-620 colon,98.4%
same,growth,MCF7 breast; 10 µM unless noted,60.5%
same,growth,HCT-116 colon; 10 µM unless noted,93.3%
same,growth,HCC-2998 colon; 10 µM unless noted,105%
same,growth,KM12 colon; 10 µM unless noted,120%
Clc1nccc2c(-c3csc(-c4c[nH]c5ccc(Br)cc45)n3)c[nH]c12,growth,SR leukemia; 10 µM unless noted,6.34% (active)
same,growth,RPMI-8226 leukemia,44.9%
same,growth,OVCAR-8 ovarian,33.4%
same,growth,OVCAR-5 ovarian; 10 µM unless noted,60.1%
same,growth,OVCAR-4 ovarian,48.2%
same,growth,SK-OV-3 ovarian,27%
same,growth,IGROV1 ovarian; 10 µM unless noted,44.3%
same,growth,OVCAR-3 ovarian; 10 µM unless noted,62.5%
same,growth,HS 578T breast; 10 µM unless noted,30.7%
same,growth,NCI/ADR-RES ovarian; 10 µM unless noted,31.3%
same,growth,T-47D breast; 10 µM unless noted,17.7%
same,growth,BT-549 breast; 10 µM unless noted,53.2%
same,growth,MDA-MB-435 melanoma; 10 µM unless noted,36.9%
same,growth,SW-620 colon,-31.1% (active)
same,growth,MCF7 breast; 10 µM unless noted,23.7%
same,growth,HCT-116 colon; 10 µM unless noted,22.8%
same,growth,HCC-2998 colon; 10 µM unless noted,27.8%
same,growth,KM12 colon; 10 µM unless noted,17.1%
O=C(Nc1ncc(Cc2cccc(C(F)(F)F)c2)s1)c1ccc(-n2cnnn2)cc1,growth,SR leukemia; 10 µM unless noted,61.2%
same,growth,RPMI-8226 leukemia,51.5%
same,growth,OVCAR-8 ovarian,58.5%
same,growth,OVCAR-5 ovarian; 10 µM unless noted,74.2%
same,growth,OVCAR-4 ovarian,33.6%
same,growth,SK-OV-3 ovarian,86.4%
same,growth,IGROV1 ovarian; 10 µM unless noted,74.6%
same,growth,OVCAR-3 ovarian; 10 µM unless noted,72.1%
same,growth,HS 578T breast; 10 µM unless noted,79.3%
same,growth,NCI/ADR-RES ovarian; 10 µM unless noted,35.9%
same,growth,T-47D breast; 10 µM unless noted,44.7%
same,growth,BT-549 breast; 10 µM unless noted,67.6%
same,growth,MDA-MB-435 melanoma; 10 µM unless noted,24%
same,growth,SW-620 colon,53.4%
same,growth,MCF7 breast; 10 µM unless noted,28.7%
same,growth,HCT-116 colon; 10 µM unless noted,42.4%
same,growth,HCC-2998 colon; 10 µM unless noted,48.9%
same,growth,KM12 colon; 10 µM unless noted,28.8%
NS(=O)(=O)c1ccc(C(=O)N=Nc2c(O)[nH]c3c(F)cccc23)cc1,growth,SR leukemia; 10 µM unless noted,103%
same,growth,RPMI-8226 leukemia,106%
same,growth,OVCAR-8 ovarian,96.7%
same,growth,OVCAR-5 ovarian; 10 µM unless noted,99.8%
same,growth,OVCAR-4 ovarian,102%
same,growth,SK-OV-3 ovarian,109%
same,growth,IGROV1 ovarian; 10 µM unless noted,99.5%
same,growth,OVCAR-3 ovarian; 10 µM unless noted,117%
same,growth,HS 578T breast; 10 µM unless noted,103%
same,growth,NCI/ADR-RES ovarian; 10 µM unless noted,100%
same,growth,T-47D breast; 10 µM unless noted,97%
same,growth,BT-549 breast; 10 µM unless noted,99.7%
same,growth,MDA-MB-435 melanoma; 10 µM unless noted,107%
same,growth,SW-620 colon,100%
same,growth,MCF7 breast; 10 µM unless noted,96.4%
same,growth,HCT-116 colon; 10 µM unless noted,103%
same,growth,HCC-2998 colon; 10 µM unless noted,106%
same,growth,KM12 colon; 10 µM unless noted,107%
COc1ccc(S(=O)(=O)Nc2cc(Sc3cccc4cccnc34)c(O)c3ccccc23)cc1,growth,SR leukemia; 10 µM unless noted,8.57% (active)
same,growth,RPMI-8226 leukemia,5.31% (active)
same,growth,OVCAR-8 ovarian,9.48% (active)
same,growth,OVCAR-5 ovarian; 10 µM unless noted,42.3%
same,growth,OVCAR-4 ovarian,-99.4% (active)
same,growth,SK-OV-3 ovarian,50.7%
same,growth,IGROV1 ovarian; 10 µM unless noted,5.99% (active)
same,growth,OVCAR-3 ovarian; 10 µM unless noted,-81.8% (active)
same,growth,HS 578T breast; 10 µM unless noted,47.2%
same,growth,NCI/ADR-RES ovarian; 10 µM unless noted,11.1%
same,growth,T-47D breast; 10 µM unless noted,-30.9% (active)
same,growth,BT-549 breast; 10 µM unless noted,27.7%
same,growth,MDA-MB-435 melanoma; 10 µM unless noted,16.4%
same,growth,SW-620 colon,-59.2% (active)
same,growth,MCF7 breast; 10 µM unless noted,-50.5% (active)
same,growth,HCT-116 colon; 10 µM unless noted,-36.8% (active)
same,growth,HCC-2998 colon; 10 µM unless noted,38.6%
same,growth,KM12 colon; 10 µM unless noted,20.3%
CCCCC1=C(Br)C(=O)c2nc(C)ccc2C1=O,growth,SR leukemia; 10 µM unless noted,21.8%
same,growth,RPMI-8226 leukemia,58.5%
same,growth,OVCAR-8 ovarian,88.3%
same,growth,OVCAR-5 ovarian; 10 µM unless noted,102%
same,growth,OVCAR-4 ovarian,75.5%
same,growth,SK-OV-3 ovarian,95%
same,growth,IGROV1 ovarian; 10 µM unless noted,83.9%
same,growth,OVCAR-3 ovarian; 10 µM unless noted,48.5%
same,growth,HS 578T breast; 10 µM unless noted,90.9%
same,growth,NCI/ADR-RES ovarian; 10 µM unless noted,100%
same,growth,T-47D breast; 10 µM unless noted,65.7%
same,growth,BT-549 breast; 10 µM unless noted,90%
same,growth,MDA-MB-435 melanoma; 10 µM unless noted,102%
same,growth,SW-620 colon,60.2%
same,growth,MCF7 breast; 10 µM unless noted,82.1%
same,growth,HCT-116 colon; 10 µM unless noted,42.7%
same,growth,HCC-2998 colon; 10 µM unless noted,108%
same,growth,KM12 colon; 10 µM unless noted,98.7%
CCOC(=O)C1=C(C)N=C2SC=C(c3ccc(F)cc3)N2[C@H]1c1cn(-c2ccccc2)nc1-c1ccc(Cl)cc1,growth,SR leukemia; 10 µM unless noted,88%
same,growth,RPMI-8226 leukemia,88.4%
same,growth,OVCAR-8 ovarian,92%
same,growth,OVCAR-5 ovarian; 10 µM unless noted,91.9%
same,growth,OVCAR-4 ovarian,102%
same,growth,SK-OV-3 ovarian,87.8%
same,growth,IGROV1 ovarian; 10 µM unless noted,96.7%
same,growth,OVCAR-3 ovarian; 10 µM unless noted,114%
same,growth,HS 578T breast; 10 µM unless noted,101%
same,growth,NCI/ADR-RES ovarian; 10 µM unless noted,105%
same,growth,T-47D breast; 10 µM unless noted,79.6%
same,growth,BT-549 breast; 10 µM unless noted,93.1%
same,growth,MDA-MB-435 melanoma; 10 µM unless noted,94.4%
same,growth,SW-620 colon,100%
same,growth,MCF7 breast; 10 µM unless noted,87.2%
same,growth,HCT-116 colon; 10 µM unless noted,90%
same,growth,HCC-2998 colon; 10 µM unless noted,105%
same,growth,KM12 colon; 10 µM unless noted,107%
